# Source: paper PMC11062922 (Nature Chemical Biology, 2023)
# Read-outs that look alike come from different tables or passages of the source.
# Experiments:
# PI4KB = tested on: PI4KB; parameters: species or system human, MV4-11 + K-562 + COLO205 + SK-N-BE2 + OVCAR-8; conditions: read-out: apparent Kd, compound concentrations: 100 nM and 1000 nM (sheet 'Samples'), n = 1
# PIK3CG = tested on: PIK3CG; parameters: species or system human, MV4-11 + K-562 + COLO205 + SK-N-BE2 + OVCAR-8; conditions: read-out: apparent Kd, compound concentrations: 100 nM and 1000 nM (sheet 'Samples'), n = 1
# PRKDC = tested on: PRKDC; parameters: species or system human, MV4-11 + K-562 + COLO205 + SK-N-BE2 + OVCAR-8; conditions: read-out: apparent Kd, compound concentrations: 100 nM and 1000 nM (sheet 'Samples'), n = 1
# PKN2 = tested on: PKN2; parameters: species or system human, MV4-11 + K-562 + COLO205 + SK-N-BE2 + OVCAR-8; conditions: read-out: apparent Kd, n = 1
# PDXK = tested on: PDXK; parameters: species or system human, MV4-11 + K-562 + COLO205 + SK-N-BE2 + OVCAR-8; conditions: read-out: apparent Kd, compound concentrations: 100 nM and 1000 nM (sheet 'Samples'), n = 1
# PKN3 = tested on: PKN3; parameters: species or system human, MV4-11 + K-562 + COLO205 + SK-N-BE2 + OVCAR-8; conditions: read-out: apparent Kd, n = 1
# RIPK2 = tested on: RIPK2; parameters: species or system human, MV4-11 + K-562 + COLO205 + SK-N-BE2 + OVCAR-8; conditions: read-out: apparent Kd, compound concentrations: 100 nM and 1000 nM (sheet 'Samples'), n = 1
# ADCK3 = conditions: read-out: apparent Kd, n = 1
# BTK = conditions: read-out: apparent Kd, n = 1
# CDK7 = conditions: read-out: apparent Kd, n = 1
# MAP3K2 = conditions: read-out: apparent Kd, n = 1
# NQO1 = conditions: read-out: apparent Kd, n = 1
# PIK3CD = conditions: read-out: apparent Kd, n = 1
# PRKX;PRKY = conditions: read-out: apparent Kd, n = 1
# STK26 = conditions: read-out: apparent Kd, n = 1
# TESK1 = conditions: read-out: apparent Kd, n = 1
# TGFBR2 = conditions: read-out: apparent Kd, n = 1
# TTN = conditions: read-out: apparent Kd, n = 1
# SLK = tested on: SLK; parameters: species or system human, MV4-11 + K-562 + COLO205 + SK-N-BE2 + OVCAR-8; conditions: read-out: apparent Kd, n = 1
# PLK1 = tested on: PLK1; parameters: species or system human, MV4-11 + K-562 + COLO205 + SK-N-BE2 + OVCAR-8; conditions: read-out: apparent Kd, compound concentrations: 100 nM and 1000 nM (sheet 'Samples'), n = 1
# [1] = compound concentrations:100 nM and 1000 nM (sheet 'Samples')
# [2] = compound concentrations:100 nM and 1000 nM (sheet 'Lestaurtinib' of Supplementary Table 1),run:Lestaurtinib_02364_R1,Plate:MR002
# [3] = compound concentrations:100 nM and 1000 nM (sheet 'Lestaurtinib' of Supplementary Table 1),run:Lestaurtinib_02422_R1,Plate:MR006
# [4] = compound concentrations:100 nM and 1000 nM (sheet 'Lestaurtinib' of Supplementary Table 1),run:Lestaurtinib_02487_R1,Plate:MR012
# [5] = compound concentrations:100 nM and 1000 nM (sheet 'Lestaurtinib' of Supplementary Table 1),run:Lestaurtinib_02339_R2,Plate:MR001
# [6] = compound concentrations:100 nM and 1000 nM (sheet 'Lestaurtinib' of Supplementary Table 1),run:Lestaurtinib_02443_R3,Plate:MR009
# [7] = compound concentrations:100 nM and 1000 nM (sheet 'Lestaurtinib' of Supplementary Table 1),run:Lestaurtinib_02584_R3,Plate:MR017
# [8] = compound concentrations: 100 nM and 1000 nM (sheet 'Samples'), CATDS: 1
compound,measurement,setting,value
Nc1ncc(-c2ccc3nccc(-c4ccncc4)c3c2)cc1S(=O)(=O)N1CCCCC1 [GSK1693850A],potency estimated from few doses,PI4KB; CATDS: 7.2380110997406405E-2,777 nM
same,potency estimated from few doses,PIK3CG; CATDS: 0.150773969962682,88.7 nM
same,potency estimated from few doses,PRKDC; CATDS: 8.88426876970108E-2,398 nM
CCn1c(-c2ccncc2)nc2cnccc21 [SB-735216],potency estimated from few doses,"PKN2; compound concentrations: 100 nM and 1000 nM (sheet 'Samples'), CATDS: 0.34889068310517501",2400 nM
CCCc1ccc(S(=O)(=O)NC2CCN(c3ccnc(Nc4ccc(OC)cc4)n3)C2)cc1 (stereo not drawn) [GSK1379737A],potency estimated from few doses,PI4KB; CATDS: 1,901 nM
COc1ncc(-c2cc(-c3ncc(CN4C[C@@H](C)O[C@@H](C)C4)o3)c3cn[nH]c3c2)cc1NS(C)(=O)=O [GSK2292767],potency estimated from few doses,PDXK; CATDS: 9.0064918958082996E-2,779 nM
same,potency estimated from few doses,PIK3CG; CATDS: 0.13255621983520199,142 nM
same,potency estimated from few doses,PRKDC; CATDS: 9.7121910991741403E-2,515 nM
Cn1ccc(-c2cccc(Nc3ccnc4cc(-c5nccs5)ccc34)c2)n1 [GW525701_KCGS],potency estimated from few doses,PDXK; CATDS: 0.47551644164597001,1690 nM
CCn1c(-c2nonc2N)nc2ccccc21 [SB-693162],potency estimated from few doses,PKN2; [1],157 nM
same,potency estimated from few doses,PKN3; [1],1280 nM
CNC(=O)c1cncc(/C=C/c2c(Cl)cccc2Cl)c1 [GW445014X],potency estimated from few doses,RIPK2; CATDS: 1,773 nM
Lestaurtinib,potency estimated from few doses,ADCK3; [2],1630 nM
same,potency estimated from few doses,ADCK3; [3],80.8 nM
same,potency estimated from few doses,"ADCK3; compound concentrations:100 nM and 1000 nM (sheet 'Lestaurtinib' of Supplementary Table 1),run:Lestaurtinib_02437_R3,Plate:MR007",474 nM
same,potency estimated from few doses,"ADCK3; compound concentrations:100 nM and 1000 nM (sheet 'Lestaurtinib' of Supplementary Table 1),run:Lestaurtinib_02572_R1,Plate:MR015",1620 nM
same,potency estimated from few doses,BTK; [3],760 nM
same,potency estimated from few doses,BTK; [4],385 nM
same,potency estimated from few doses,CDK7; [4],132 nM
same,potency estimated from few doses,"CDK7; compound concentrations:100 nM and 1000 nM (sheet 'Lestaurtinib' of Supplementary Table 1),run:Lestaurtinib_02496_R2,Plate:MR013",1590 nM
same,potency estimated from few doses,MAP3K2; [5],2130 nM
same,potency estimated from few doses,MAP3K2; [6],2170 nM
same,potency estimated from few doses,"NQO1; compound concentrations:100 nM and 1000 nM (sheet 'Lestaurtinib' of Supplementary Table 1),run:Lestaurtinib_02438_R3,Plate:MR008",1600 nM
same,potency estimated from few doses,"NQO1; compound concentrations:100 nM and 1000 nM (sheet 'Lestaurtinib' of Supplementary Table 1),run:Lestaurtinib_02765_R1,Plate:MR026",1440 nM
same,potency estimated from few doses,"NQO1; compound concentrations:100 nM and 1000 nM (sheet 'Lestaurtinib' of Supplementary Table 1),run:Lestaurtinib_03172_R1,Plate:MR031",1700 nM
same,potency estimated from few doses,PIK3CD; [5],190 nM
same,potency estimated from few doses,"PIK3CD; compound concentrations:100 nM and 1000 nM (sheet 'Lestaurtinib' of Supplementary Table 1),run:Lestaurtinib_02577_R3,Plate:MR016",12.4 nM
same,potency estimated from few doses,PRKX;PRKY; [6],1430 nM
same,potency estimated from few doses,"PRKX;PRKY; compound concentrations:100 nM and 1000 nM (sheet 'Lestaurtinib' of Supplementary Table 1),run:Lestaurtinib_02896_R3,Plate:MR030",2210 nM
same,potency estimated from few doses,"STK26; compound concentrations:100 nM and 1000 nM (sheet 'Lestaurtinib' of Supplementary Table 1),run:Lestaurtinib_02407_R1,Plate:MR005",1700 nM
same,potency estimated from few doses,"STK26; compound concentrations:100 nM and 1000 nM (sheet 'Lestaurtinib' of Supplementary Table 1),run:Lestaurtinib_02473_R3,Plate:MR010",2250 nM
same,potency estimated from few doses,STK26; [7],2350 nM
same,potency estimated from few doses,"TESK1; compound concentrations:100 nM and 1000 nM (sheet 'Lestaurtinib' of Supplementary Table 1),run:Lestaurtinib_02482_R3,Plate:MR011",1960 nM
same,potency estimated from few doses,TESK1; [4],1310 nM
same,potency estimated from few doses,TESK1; [7],1960 nM
same,potency estimated from few doses,"TESK1; compound concentrations:100 nM and 1000 nM (sheet 'Lestaurtinib' of Supplementary Table 1),run:Lestaurtinib_02748_R2,Plate:MR024",994 nM
same,potency estimated from few doses,TGFBR2; [6],1570 nM
same,potency estimated from few doses,"TGFBR2; compound concentrations:100 nM and 1000 nM (sheet 'Lestaurtinib' of Supplementary Table 1),run:Lestaurtinib_03172_R3,Plate:MR031",2210 nM
same,potency estimated from few doses,"TGFBR2; compound concentrations:100 nM and 1000 nM (sheet 'Lestaurtinib' of Supplementary Table 1),run:Lestaurtinib_03252_R2,Plate:MR032",2120 nM
same,potency estimated from few doses,TTN; [2],1910 nM
same,potency estimated from few doses,"TTN; compound concentrations:100 nM and 1000 nM (sheet 'Lestaurtinib' of Supplementary Table 1),run:Lestaurtinib_02606_R2,Plate:MR019",737 nM
O=C1NC(=O)C(c2ccccc2Cl)=C1Nc1cccc(O)c1 [SB-390527],potency estimated from few doses,SLK; [8],1140 nM
c1ccc(Oc2ccc(Nc3ccnc4ccc(-c5ccccn5)cc34)cc2)cc1 [GW407034X],potency estimated from few doses,RIPK2; CATDS: 0.62079920866718596,189 nM
Cc1ccccc1COc1cc(-n2cnc3cc(Cl)ccc32)sc1C(N)=O [GW813349X],potency estimated from few doses,PLK1; CATDS: 1,1570 nM
CNC(=O)c1cncc(/C=C/c2ccccc2C)c1 [GW445015X],potency estimated from few doses,RIPK2; CATDS: 1,795 nM
NC(=O)c1sc(-n2cnc3ccccc32)cc1OCc1ccccc1Br [GSK1023156A],potency estimated from few doses,PLK1; CATDS: 1,814 nM
CC1=C(C(=O)Nc2cc3cn[nH]c3cc2F)C(c2ccc(C(F)(F)F)cc2)CC(=O)N1 (stereo not drawn) [GSK429286A],potency estimated from few doses,"PKN3; compound concentrations: 100 nM and 1000 nM (sheet 'Samples'), CATDS: 0.172679408369589",1700 nM
CCn1c(-c2nonc2N)nc2cnc(Oc3cccc(NC(=O)c4ccc(N(C)C)cc4)c3)cc21 [GSK248233A],potency estimated from few doses,PKN2; [1],1780 nM
CSc1ccc(NC2=C(c3ccccc3Cl)C(=O)NC2=O)cc1 [SB-342411],potency estimated from few doses,SLK; [1],1400 nM
Nc1nonc1-c1nc2cnccc2n1C1CC1 [SB-736302],potency estimated from few doses,"PKN2; compound concentrations: 100 nM and 1000 nM (sheet 'Samples'), CATDS: 0.42822259112974997",348 nM
COc1ccc2ncn(-c3cc(O[C@H](C)c4ccccc4C(F)(F)F)c(C(N)=O)s3)c2c1 [GSK317315A],potency estimated from few doses,PLK1; CATDS: 0.88975940081611404,128 nM
COc1cccc(C2=C(N(C)c3ccccc3)C(=O)NC2=O)c1 [SB-334865],potency estimated from few doses,PLK1; CATDS: 1,1420 nM
Cc1cc(O)cc(C)c1/C=C/c1cncc(C(=O)OC(C)(C)C)c1 [GW439255X],potency estimated from few doses,RIPK2; CATDS: 1,437 nM
COc1cc2ncn(-c3cc(OCC4CCCO4)c(C(N)=O)s3)c2cc1OC (stereo not drawn) [GSK204607A],potency estimated from few doses,PLK1; CATDS: 0.33403432138317102,838 nM
same,potency estimated from few doses,"SLK; compound concentrations: 100 nM and 1000 nM (sheet 'Samples'), CATDS: 0.28828322823587899",1160 nM
O=C1NC(=O)C(c2ccccc2Cl)=C1Nc1cccc(Cl)c1 [SB-342409],potency estimated from few doses,SLK; [1],811 nM
CCn1c(-c2nonc2N)nc2c(N3CCCC3)nccc21 [SB-744941],potency estimated from few doses,PKN3; [8],2110 nM
